High-throughput results: PubChem BioAssay, National Center for Advancing Translational Sciences (NCATS)
Hits are enriched below; roughly 11% of the tested compounds scored in any of these assays.
G9a inh: inhibitors of human histone lysine methyltransferase G9a | G9a H3K9 monomethylation, AlphaScreen, 2 h | Q96KQ7 | 350,000 compounds, 8.8% hits | AID 504332 | Potency, µM (doses to about 102 µM), inactives show top-dose activity, negative = inhibition, actives largely listed as inhibitors; also: % is scaled to controls: 0 for no effect and ±100 for the full control effect; nearly all actives have a fitted effect of over 75% in size
Target sequence (Q96KQ7 913-1193 limits assumed): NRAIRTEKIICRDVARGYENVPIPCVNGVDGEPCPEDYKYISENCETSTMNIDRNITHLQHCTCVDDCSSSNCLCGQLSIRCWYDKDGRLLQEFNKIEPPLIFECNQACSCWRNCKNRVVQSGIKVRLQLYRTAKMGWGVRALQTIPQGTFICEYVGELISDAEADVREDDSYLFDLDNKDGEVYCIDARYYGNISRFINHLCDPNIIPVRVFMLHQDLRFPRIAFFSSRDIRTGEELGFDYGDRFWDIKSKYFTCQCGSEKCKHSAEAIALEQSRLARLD
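Readings reflect AlphaScreen signal from monomethyl-H3K9 antibody detection. HMT at 20 nM; substrate b-H3K9 500 nM; cofactor SAM 20 uM; 2 h RT reaction; compounds tested as titrations in qHTS with 15 min preincubation.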
HP1b binding inh: blocks HP1-beta chromodomain binding to methylated histone tails | Potency, µM (highest dose often 114 µM), without a hit: at the highest dose activity change, negative = inhibition, hits mostly inhibitors | 390,000 compounds, 0.56% hits | P83916 | AlphaScreen HP1-beta / biotin-H3K9me3 peptide binding; also: nearly all actives have a fitted effect of over 70% in size
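AlphaScreen: HP1-beta (50 nM) preformed 30 min with biotin-H3(1-18)K9me3 peptide (50 nM) in PBS pH 7.4, 0.01% Tween-20. Compound added for 30 min at RT, then streptavidin donor/nickel chelate acceptor beads (10 ug/mL) for 30 min.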
BAZ2B inh: inhibitors of human BAZ2B bromodomain. Q9UIF8. AlphaScreen BAZ2B-H3K14Ac peptide displacement. Potency, µM (highest dose often 114 µM), for inactives: at the top dose activity change, negative = inhibition, usual class: inhibitors. 360,000 compounds, 4.4% hits. AID 504333; also: % is scaled to controls: 0 for no effect and ±100 for the full control effect; nearly all actives have a fitted effect of over 60% in size
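BAZ2B 50 nM plus b-H3(5-23)K14Ac 50 nM, PBS pH 7.4/0.01% Tween-20, 30 min RT; compound added (max 110 uM), 30 min RT; streptavidin donor/Ni-chelate acceptor beads 10 ug/mL final, 20 min dark; AlphaScreen read.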
PLK1 PBD block: blocks phosphopeptide binding to human PLK1 polo-box domain; P53350; Plk1 PBD binding of FITC phosphopeptide, fluorescence polarization; Potency, µM, for the others: max response, negative = inhibition, hits mostly inhibitors; 360,000 compounds, 2.8% hits; also: series mostly up to about 57 µM; % is scaled to controls: 0 for no effect and ±100 for the full control effect; nearly all actives have a fitted effect of over 65% in size
JMJD2A Tudor: blocks the human JMJD2A Tudor domain; O75164; AlphaScreen JMJD2A-Tudor / H3K4me3 peptide binding; Potency, µM (highest dose often 114 µM), inactives show top-dose activity change, negative = inhibition, usual class: inhibitors; 390,000 compounds, 4.4% hits; AID 504339; also: % is scaled to controls: 0 for no effect and ±100 for the full control effect; nearly all actives have a fitted effect of over 50% in size
VDR inhibitor: blocks the human vitamin D receptor | P11473 | VDR-SRC2-3 peptide fluorescence polarization, 2 h | Potency, µM, for inactives: max response, negative = inhibition, actives largely listed as inhibitors | 400,000 compounds, 0.93% hits; also: % is scaled to controls: 0 for no effect and ±100 for the full control effect
Target sequence (P11473 whole entry, looked up): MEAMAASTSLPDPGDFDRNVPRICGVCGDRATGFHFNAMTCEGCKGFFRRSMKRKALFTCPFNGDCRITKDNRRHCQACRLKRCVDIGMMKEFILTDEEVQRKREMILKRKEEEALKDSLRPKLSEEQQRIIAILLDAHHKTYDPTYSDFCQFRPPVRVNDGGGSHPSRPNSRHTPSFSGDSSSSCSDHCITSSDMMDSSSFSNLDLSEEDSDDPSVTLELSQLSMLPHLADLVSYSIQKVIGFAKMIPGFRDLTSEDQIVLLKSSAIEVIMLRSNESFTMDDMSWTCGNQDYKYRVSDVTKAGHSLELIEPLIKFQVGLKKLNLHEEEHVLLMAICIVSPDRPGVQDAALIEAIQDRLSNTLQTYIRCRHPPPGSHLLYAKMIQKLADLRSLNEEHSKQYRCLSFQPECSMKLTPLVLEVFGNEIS
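VDR–SRC2-3 interaction, FP format. Cmpds 23 nl via pintool, brief spin, 2 h ambient incubation.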
Starred values were filed as active, the others as inactive; ? = inconclusive; · = no result shown; [ ] = remark or other dose. Calls follow the shape of the dose curve; as a rule, active = well fitted curve in the direction sought with a large enough effect; inconclusive = small, poorly fitted or top-dose-only effect, or another doubt; inactive = no such curve, though single readings can be large; an effect the other way counts as inactive or inconclusive. Potency is read from the fitted curve at half-maximal effect.

SMILES	G9a inh	HP1b binding inh	BAZ2B inh	PLK1 PBD block	JMJD2A Tudor	VDR inhibitor
COc1ccc(-c2cc(C3CCN(c4ccc(C(C)=O)cc4[N+](=O)[O-])CC3)[nH]n2)cc1	24%[0.0925 µM]	-15%	?	-6%	?	-3%
CCOc1cc(C2C(C#N)=C(N)OC(C)=C2C(C)=O)c(Br)c(Br)c1OC(C)C (stereo unspecified)	?	33%	-8%	-30%	-22%	?
CCOc1ncccc1C(=O)Nc1cc(S(=O)(=O)N2CCCCCC2)ccc1OC	-9%	19%	10%	-2%	-7%	-10%
COCCCNC(=O)c1ccc(-c2nc(CS(=O)(=O)c3ccc(C)cc3)c(C)o2)cc1	-7%[59 µM]	33%	-11%	·	2%	16%
Cc1ccc(NS(=O)(=O)c2ccc3c(c2)CCO3)cc1C	·	·	·	·	-29%	·
CC1=NNC(=O)C1CCC(=O)N/N=C/C=C/c1ccccc1 (stereo unspecified)	-8%	42%	-1%	-6%	1%	-6%
c1cncc(CNc2cc(-c3ccoc3)ncn2)c1	-25%[0.501 µM]	·	·	·	·	22µM*
Nc1nc(SCC(=O)c2c(N)n(C3CC3)c(=O)[nH]c2=O)n[nH]1	11µM*	29%	10%	-12%	-6%	-9%
O=C(c1cc2ncccn2n1)N1CCc2c([nH]c3ccccc23)C1c1ccccc1F (stereo unspecified)	-5%	8%[57 µM]	-17%	-16%	?	-8%
CCOC(=O)CSc1nnc(CCc2nc3ccccc3[nH]2)n1C	11%[12.7 µM]	50%	7%	-12%	5%[57.1 µM]	-15%
COc1ccc(-c2nc(CN3CCC(C(=O)NCC4CCCO4)CC3)c(C)o2)cc1OC (stereo unspecified)	19%	2%	-4%	21µM*	-23%	-30%
COc1ccc(C2=C(Nc3ccc(Br)c(C)c3)c3ccccc3C2=O)cc1	2.8µM*	?	?	·	?	-12%
COc1cccc(CN2CCN(S(=O)(=O)c3ccc(NC(C)=O)cc3)CC2)c1OC	-11%	?	-16%	-3%	2.5µM*	-6%
Cc1nc2[nH]c(=S)[nH]c2cc1Br	4µM*	4%	0%	?	45µM*	-4%
O=S(=O)(c1ccc(Cl)cc1)c1nc(-c2cccs2)oc1N1CCCCC1	14µM*	?	14µM*	·	?	-11%
Cc1cc(N/N=C(/CCC(=O)O)C(=O)O)nc2ccccc12	3.2µM*	35%	?	-8%	?	10%
CCCCCCNC(=O)OC12CN(C(=O)OC(C)C)N(C(=O)OC(C)C)CC1(O)CN(S(=O)(=O)c1ccc(C)cc1)C2 (stereo unspecified)	·	·	·	-3%	·	·
CCOc1ccc(-c2cc(C(=O)N3CCN(c4cccc(C(F)(F)F)c4)CC3)c3ccccc3n2)cc1	-7%[59 µM]	13%	-5%	·	-16%	3%
O=C(CCNC(=O)c1ccc(Br)cc1)Nc1cccc(S(=O)(=O)N2CCCC2)c1	45µM*	2%	-1%	-1%	-21%	-17%
COc1ccccc1-c1cncnc1N(C)Cc1ccco1	9%[0.501 µM]	·	·	·	·	?
COc1ccc(-c2nc(S(=O)(=O)c3ccccc3)c(N3CCN(C)CC3)o2)cc1	·	·	·	-1%	·	·
c1nc(NCCc2cnc[nH]2)c2ccc(-c3ccc4c(c3)OCO4)cc2n1	·	·	·	·	79µM*	·
Cc1ccc(Cn2c(C)c(CNCc3ccc(OC(C)C)cc3)c(C(=O)O)c2C)cc1	-34%[59 µM]	-4%	?	·	-24%	17%
Clc1ccccc1N1CCN(Cc2ccc(Br)o2)CC1	·	-11%	·	2%	25µM*	7%
O=C1CCC=C1C(O)c1ccc(Cl)cc1 (stereo unspecified)	·	·	·	·	·	3%
SMILES	G9a inh	HP1b binding inh	BAZ2B inh	PLK1 PBD block	JMJD2A Tudor	VDR inhibitor
Cc1ccc(-c2cc(-c3ccccc3)c3c(N)c(S(C)(=O)=O)sc3n2)cc1	?	111%	-12%	-8%	22%	-7%
Cc1cc(-n2c(C)cc(C(=O)COc3ccc4ccc(=O)oc4c3)c2C)no1	57%[12.7 µM]	7%	-30%	-10%	-19%	-20%
Cc1ccc(N2CCN(C(=O)C3CCC(CNS(=O)(=O)c4ccc(Br)s4)CC3)CC2C)cc1 (stereo unspecified)	-21%[59 µM]	13%	0%	·	-7%	-7%
CCOc1ccc(-n2nc3cc(C)c(N)cc3n2)cc1	·	39%	?	-16%	2%	-20%
COc1ccc(NS(=O)(=O)c2ccc3[nH]c4c(c3c2)CCCCCC4)cc1	-49%[59 µM]	23%[57 µM]	-2%	·	-5%	5%
CN(CCc1ccccn1)C1CC(=O)N(c2ccc(Cl)cc2)C1=O (stereo unspecified)	5µM*	48%	-4%	-11%	-22%	1%
Cc1cc(C(C)(C)C)ccc1OCCN(C)C	8.9µM*	?	28µM*	-9%	7.9µM*	?
CC(C)c1nnc(NC(=O)C2c3ccccc3Oc3ccccc32)s1	7%[12.7 µM]	-17%	-7%	?	-1%	-2%
N#Cc1nc(COc2ccc(-c3ccccc3)cc2)oc1N1CCC(C(N)=O)CC1	·	10%	·	·	-30%	-12%
Cc1ccc(-c2nn(-c3ccc(F)cc3)c3c2cnc2cc(F)c(F)cc23)cc1	-4%[59 µM]	6%	·	·	-18%	-1%
C[C@@H](C(=O)N[C@@H](Cc1c[nH]c2ccccc12)C(=O)O)n1nnc2ccccc2c1=O	12%[12.7 µM]	9%	-8%	30µM*	?	-29%
COc1cc(/C=N/NC(=O)c2ccc(CSc3nncn3C)cc2)cc(OC)c1O	13µM*	9%	-20%	-5%	-12%	-4%
Cc1ccc2oc(-c3cccc(NC(=S)NC(=O)/C=C/c4ccco4)c3)nc2c1	·	7%	-9%	-12%	?	0%
O=C(OCC#CCSc1nnc(-c2cccc3ccccc23)o1)c1cc2ccccc2s1	·	·	·	·	0%	·
COc1ccccc1OCCCCNC(C)(C)C	4%[59 µM]	8%	·	-3%	-11%	-5%
COc1cc(OC)c2ccc(=O)oc2c1C(CCN1CCCC1)c1ccc2c(c1)OCO2 (stereo unspecified)	29%[12.7 µM]	4%	-32%	-3%	-36%	-11%
O=C(O)c1ccc(N2CCN(C(c3ccccc3)c3ccccc3)CC2)c([N+](=O)[O-])c1	32µM*	-10%	?	?	?	-29%
C[C@@H]1CN(Cc2nnnn2CC(=O)NCCCn2cccn2)C[C@H](C)O1	·	·	·	-12%	·	·
Cc1cccc(C(=O)NC(=S)NNC(=O)COc2ccc(Cl)cc2)c1	3.2µM*	?	-16%	27µM*	?	3%
N#CC1=C(N)Nc2ncnn2C1c1ccc(F)cc1 (stereo unspecified)	40µM*	40%	14%	6%	-4%	-15%
